Screen size: about 16,000 compounds; about 5,800 (36%) were called active. Roughly 23% stayed inconclusive and do not appear here. Some of the results follow. Values without a mark were called inactive. Calls follow the shape of the dose curve; as a rule, active = well fitted curve in the direction sought with a large enough effect; inconclusive = small, poorly fitted or top-dose-only effect, or effect the other way; inactive = no such curve, though single readings can be large or run the other way.
These compounds were tested against Cytochrome P450 2C19 (Homo sapiens) (UniProt P33261) (assay: Cytochrome panel assay with activity outcomes). Details: recombinant CYP, pro-luciferin dealkylation, luminescence, p450-cyp2c19; series mostly up to 57.1 µM.
Sequence of Cytochrome P450 2C19 (Homo sapiens) (P33261 whole entry, looked up): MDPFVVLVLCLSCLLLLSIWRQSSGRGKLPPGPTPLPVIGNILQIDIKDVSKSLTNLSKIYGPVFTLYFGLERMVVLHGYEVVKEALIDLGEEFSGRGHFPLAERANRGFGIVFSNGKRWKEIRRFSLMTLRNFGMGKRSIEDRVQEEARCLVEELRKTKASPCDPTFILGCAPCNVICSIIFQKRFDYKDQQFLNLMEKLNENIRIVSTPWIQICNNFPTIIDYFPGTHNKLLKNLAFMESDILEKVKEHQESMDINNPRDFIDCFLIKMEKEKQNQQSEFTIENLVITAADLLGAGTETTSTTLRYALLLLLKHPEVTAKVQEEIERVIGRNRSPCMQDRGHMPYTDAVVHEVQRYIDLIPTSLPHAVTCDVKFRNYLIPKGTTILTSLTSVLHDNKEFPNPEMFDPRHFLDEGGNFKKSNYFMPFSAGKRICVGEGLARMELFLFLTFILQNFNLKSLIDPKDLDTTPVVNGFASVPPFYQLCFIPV
In the case of `Cc1oc(-c2ccccc2F)nc1CS(=O)(=O)CC(=O)NCCCN(C)C1CCCCC1`, the AC50 is reported as “inactive”.
For `O=C(CCCn1c(=S)[nH]c2ccc(Br)cc2c1=O)N1CCN(c2ccccn2)CC1`, the AC50 was 2.51 µM (active).
`Cc1ccc(NC(=O)C2(NC(=O)c3cccc(N4C(=O)CSC4c4ccccc4)c3)CCCCC2)cc1` (stereo not given) was tested, and the AC50 was 28.2 µM (active).
For `C/C(=C\C(=O)c1ccc(Br)cc1)NCc1ccc2c(c1)OCO2`, the AC50 was 8.91 µM (active).
For `CCCCN1C(=O)NC(NC(=O)c2ccco2)(C(F)(F)F)C1=O` (stereo not given), the AC50 was 8.91 µM (active).
`CCNc1ncc2nc(-c3cc(F)cc(F)c3)c(=O)n(CCOC)c2n1` was tested, and the AC50 was “inactive”.
`O=[N+]([O-])c1ccc2ncccc2c1CCc1c([N+](=O)[O-])ccc2ncccc12` showed an activity, negative = inhibition of 39.5% [at 11.4 µM].
For `COc1ccc(N(CC(=O)NCc2cccc(OC)c2)S(=O)(=O)c2c(C)noc2C)cc1`, the AC50 was 2 µM (active).
For `O=C(N/N=C/c1ccc(O)cc1)c1csc2ccccc12`, the AC50 was 14.1 µM (active).
For `CC(=O)c1cc(CC=C(C)C)c(O)cc1O`, the AC50 was 2.82 µM (active).
`NC(=O)N/N=C\c1ccc([N+](=O)[O-])o1` was tested, and the AC50 was “inactive”.
`COc1ccc(C(=O)NC(=S)NC(C)C)cc1Br` was tested, and the AC50 was 2.24 µM (active).
In the case of `CCCC[C@@H]1C[C@H]1C(NC(=O)c1ccco1)c1ccc(C(=O)OC)cc1` (stereo not given in full), the AC50 is reported as 1 µM (active).
With `CN1CCN(c2ncncc2-c2ccc(N(C)C)cc2)CC1` the AC50 was 10 µM (active).
In the case of `O=C(O)/C=C\c1cnc[nH]1`, the AC50 is reported as “inactive”.
In the case of `COc1ccc(C(=O)N2CCCCC2)cc1S(=O)(=O)Nc1ccccc1`, the AC50 is reported as “inactive”.
`Cc1ccc(S(=O)(=O)/N=C(/Nc2c(C)n(C)n(-c3ccccc3)c2=O)c2ccc(Cl)cc2)cc1` was tested, and the AC50 was “inactive”.
In the case of `COc1ccccc1NC(=O)CN1CCN(CC(=O)Nc2ccc(OCc3ccccc3)cc2)CC1`, the AC50 is reported as 0.631 µM (active).
For `CCCn1c(/C=C/c2ccccc2)nc2ccccc21`, the AC50 was 7.94 µM (active).
For `Cc1nc2ccccn2c1/C(O)=C1\C(=O)C(=O)N(CCN2CCOCC2)C1c1cccnc1` (stereo not given), the AC50 was “inactive”.
With `C=CC[C@@H]1C=C[C@H](ON=C(C)C)[C@H](CO)O1` the activity, negative = inhibition was -4.34% [at 11.4 µM].
For `Cc1nc(C(=O)Nc2cccc(Cl)c2Cl)nn1-c1cc(OC(C)C)c(Cl)cc1Cl`, the AC50 was 7.08 µM (active).
With `O=C(Cc1ccc(Br)cc1)Nc1ccccc1Sc1ccccc1` the AC50 was 0.178 µM (active).
For `CCN(CC)CCOC(=O)c1ccc(N)cc1`, the AC50 was “inactive”.
With `N#CCCn1c(=O)c(-c2ccc(F)cc2)nc2cnc(OCc3ccccc3)nc21` the AC50 was “inactive”.
In the case of `CC(=O)C1C(c2ccccc2OC(F)F)NC(=O)NC1(O)C(F)(F)F` (stereo not given), the AC50 is reported as “inactive”.
In the case of `COCCCN1C(=O)C(=O)/C(=C(/O)c2ccc(OC)cc2C)C1c1cccnc1` (stereo not given), the AC50 is reported as “inactive”.
`CN(C)CC[C@H](c1ccc(Cl)cc1)c1ccccn1` was tested, and the AC50 was “inactive”.
`CC(=O)Nc1ccc([N+](=O)[O-])cn1` was tested, and the AC50 was “inactive”.
For `CCC(=O)NC(=S)Nc1ccc(S(=O)(=O)NC(C)=O)cc1`, the AC50 was “inactive”.
% is scaled to controls: 0 for no effect and ±100 for the full control effect.
